PI5P4Ka inh: inhibitors of human PI5P4K alpha; AID 652105; PI5P4Kalpha enzyme, ADP-Glo luminescence, 60 min; stronger effect = lower value; P48426; 330,000 compounds, 1.2% hits; max response, %; active = max response of -50% or lower; inconclusive = between -30% and -50%; inactive = -30% or higher; note: value at the top dose of about 77 µM; % is set by controls: 0 for no effect and ±100 for the full control effect
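qHTS, 1536-well: enzyme/substrate mix, compound by pin tool, 5 microM ATP final; RT 60 min; ADP-Glo reagents 1 (45 min) then 2 (30 min); luminescence.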
Pol eta inh-1: inhibitors of human DNA polymerase eta. recombinant Pol eta, fluorescent DNA replication assay. Potency, µM (doses to about 114 µM), inactives show top-dose activity change, negative = inhibition, usual class: inhibitors. 390,000 compounds, 1.2% hits. AID 588591; note: potency is the fitted concentration of half-maximal effect; % is set by controls: 0 for no effect and ±100 for the full control effect
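Pol eta (10 nM) was preincubated with compounds for 15 min at room temperature, after which fluorescent replication substrate (50 nM final) was added to start the reaction. Fluorescence was read kinetically at 0 and 10 min.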
POLI inh: blocks human DNA polymerase iota activity. Q9UNA4. Pol iota fluorescent replication assay, 10 min. Potency, µM (doses to about 115 µM), for the others: at the highest dose activity, negative = inhibition, most hits filed as inhibitors. 390,000 compounds, 1% hits. AID 588590; note: potency is the fitted concentration of half-maximal effect
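Pol iota at 10 nM preincubated 15 min with compounds at room temperature; reaction started with fluorescent substrate, 50 nM final. Fluorescence read kinetically at 0 and 10 min; buffer-only wells as negative control.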
Pol beta inh: inhibitors of human DNA polymerase beta | P06746 | Pol beta primer extension/strand displacement, fluorescence kinetic | Potency, µM (highest dose often 114 µM), without a hit: top-dose activity change, negative = inhibition, hits mostly inhibitors | 340,000 compounds, 1.3% hits | AID 485314; note: potency is the fitted concentration of half-maximal effect; % is set by controls: 0 for no effect and ±100 for the full control effect
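10 nM enzyme + cpd, 15 min RT; start with substrate 50 nM final; read 0 min and after 10 min RT. Corrected, normalized data; 4-parameter Hill curve fit.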
WRN helicase inh: blocks human WRN helicase. Potency, µM (titrated, usually from 114 µM), without a hit: at the highest dose activity change, negative = inhibition, usual class: inhibitors. WRN helicase unwinding, fluorescent forked duplex, kinetic. Q14191. 360,000 compounds, 0.46% hits; note: potency is the fitted concentration of half-maximal effect; % is set by controls: 0 for no effect and ±100 for the full control effect; nearly all actives have a fitted effect of over 55% in size
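Kinetic red-fluorescence monitoring (525/598 nm) tracks WRN helicase activity after 100 nM fluorophore-quencher forked duplex and 2 mM ATP are added to 20 nM enzyme pretreated 15 min at room temperature with compound.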
Pol kappa inh-1: blocks human DNA polymerase kappa activity; 400,000 compounds, 0.53% hits; Potency, µM (series often up to 107 µM), for the others: top-dose activity, negative = inhibition, most hits filed as inhibitors; purified Pol kappa, fluorescent DNA synthesis assay, 10 min; note: potency is the fitted concentration of half-maximal effect; % is set by controls: 0 for no effect and ±100 for the full control effect
Target sequence (Q9UBT6 whole entry, looked up): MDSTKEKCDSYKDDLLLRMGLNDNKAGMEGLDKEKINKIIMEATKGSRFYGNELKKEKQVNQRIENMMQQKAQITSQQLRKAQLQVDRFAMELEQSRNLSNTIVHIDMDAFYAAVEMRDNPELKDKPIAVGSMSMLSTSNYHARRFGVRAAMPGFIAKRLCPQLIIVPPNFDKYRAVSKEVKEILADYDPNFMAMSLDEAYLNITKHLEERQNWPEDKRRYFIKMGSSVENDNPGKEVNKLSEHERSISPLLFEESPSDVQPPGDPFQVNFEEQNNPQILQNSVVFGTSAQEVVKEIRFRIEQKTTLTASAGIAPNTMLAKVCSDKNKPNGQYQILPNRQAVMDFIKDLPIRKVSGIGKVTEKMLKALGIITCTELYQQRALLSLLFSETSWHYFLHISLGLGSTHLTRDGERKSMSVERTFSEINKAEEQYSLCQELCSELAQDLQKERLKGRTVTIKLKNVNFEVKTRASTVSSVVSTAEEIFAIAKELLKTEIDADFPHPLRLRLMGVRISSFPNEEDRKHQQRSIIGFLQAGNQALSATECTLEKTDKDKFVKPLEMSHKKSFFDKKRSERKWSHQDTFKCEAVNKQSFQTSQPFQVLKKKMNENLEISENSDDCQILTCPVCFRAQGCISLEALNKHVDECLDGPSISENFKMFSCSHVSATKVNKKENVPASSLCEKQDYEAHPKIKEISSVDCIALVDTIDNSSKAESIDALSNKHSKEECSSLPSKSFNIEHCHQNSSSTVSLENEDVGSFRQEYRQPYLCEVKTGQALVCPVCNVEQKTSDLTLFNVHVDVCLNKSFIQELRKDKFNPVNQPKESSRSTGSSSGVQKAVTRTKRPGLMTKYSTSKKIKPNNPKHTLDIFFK
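Pol kappa 10 nM + cpd, 15 min RT; start w/ substrate 50 nM final; fluorescence kinetic read, 0 and 10 min. Neg ctrl: buffer, no enzyme.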
PGK validate: TbPGK inhibition, hit validation; Potency, µM (doses to about 57.5 µM), inactives show top-dose activity change, negative = inhibition, usual class: inhibitors; TbPGK coupled GAPDH assay, Kinase-Glo luminescence; 500 compounds, 79% hits; shares compounds with Pol kappa inh-1; AID 686980; note: potency is the fitted concentration of half-maximal effect; % is set by controls: 0 for no effect and ±100 for the full control effect; nearly all actives have a fitted effect of over 65% in size
POLI cherry-pick: Human Pol iota inhibitor confirmatory assay. shares compounds with Pol kappa inh-1. Potency, µM, hits mostly inhibitors. Pol iota primer extension, TAMRA/BHQ fluorescence. 1,500 compounds, 77% hits; note: potency is the fitted concentration of half-maximal effect
Pol kappa inh-2: Pol kappa (human) inhibition, cherry-pick confirmation. shares compounds with Pol eta inh-1. purified Pol-kappa, fluorescent strand-displacement substrate. Potency, µM, hits mostly inhibitors. 920 compounds, 76% hits. AID 720501; note: potency is the fitted concentration of half-maximal effect
Pol eta inh-2: confirmation of human DNA polymerase eta inhibitors; Pol eta primer extension, TAMRA/BHQ fluorescence, 10 min; shares compounds with Pol eta inh-1; Potency, µM, hits mostly inhibitors; AID 720502; 2,600 compounds, 64% hits; note: potency is the fitted concentration of half-maximal effect
Active calls of the source: *; u = inconclusive; x = no result given; [ ] = dose if it differs, or a comment. Only some compounds are listed: those with a hit (about 2.8% of all), similar ones and a draw of the others. Unless noted, calls come from the whole dose curve; as a rule, active = well fitted curve in the direction sought with a large enough effect; inconclusive = small, poorly fitted or top-dose-only effect, or another doubt; inactive = no such curve, though single readings can be large; an effect the other way counts as inactive or inconclusive.

SMILES | PI5P4Ka inh | Pol eta inh-1 | POLI inh | Pol beta inh | WRN helicase inh | Pol kappa inh-1 | POLI cherry-pick | Pol eta inh-2 | others
COc1ccc(S(=O)(=O)Nc2cc(SCC(=O)O)c(O)c3ccccc23)cc1 | -51* | 7.9µM* | 4µM* | u | 79µM* | -17% | u | u
Cc1onc(-c2c(F)cccc2Cl)c1C(=O)N(C)CCc1ccccn1 | 6 | 1% | 14% | 4% | 6% | -11% | x | x
Cn1nc(-c2ccc(F)cc2)nc2c(=O)n(C)c(=O)nc1-2 | x | x | -97% | x | x | 7% | 1.3* | 0.85*
CCN(CC)S(=O)(=O)c1cc(NC(=O)CSc2nnc(N)s2)ccc1C | 0 | -5% | -3% | x | -5% | -4% | x | x
CSc1cccc(NC(=O)CC2Oc3ccccc3NC2=O)c1 (stereo unspecified) | 10 | -2% | -6% | 13% | 2% | -1% | x | x
O=C(O)CCCCCN1C(=O)/C(=C/c2cn(-c3ccccc3)nc2-c2cccs2)SC1=S | -9 | u | u | x | u | u | 34* | x | Pol kappa inh-2=u
COc1ccc(N2Cc3cccc(C(=O)Nc4cccc(F)c4)c3C2=O)cc1 | x | x | 79µM* | 14µM* | x | u | 38* | 76* | Pol kappa inh-2=12*
Cc1nnc(NC(=O)c2sc3nc(-c4cccs4)cc(C(F)(F)F)c3c2N)s1 | -14 | 6.3µM* | 28µM* | 35µM* | -34%[57.1 µM] | u | 42* | 67*
CC(=O)c1ccc(NC(=O)CSc2nnc3c(n2)[nH]c2ccccc23)cc1 | x | 45µM* | -18% | 8.9µM* | x | 3% | u | u | Pol kappa inh-2=47*
Cc1nc(N2CCOCC2)[nH]c(=O)c1[N+](=O)[O-] | -9 | -8% | -19% | 29% | 3% | -7% | x | x
COc1ccc(/C=N/NC(=O)c2cccnc2)cc1CN1CCCc2ccccc21 | -9 | -17% | 35% | 1% | -23% | -19% | x | x
CCOC(=O)c1ccc(N2C(=O)c3[nH]nc(-c4ccc(C)cc4)c3C2c2ccc(O)c(OCC)c2)cc1 (stereo unspecified) | x | -18% | -11% | 4% | x | -12% | x | x
CC(C)(C)c1ccc(NC(=O)CSc2nnc3scc(-c4ccccc4)n23)cc1 | x | x | 18% | 7% | x | -1% | x | x
COc1ccc(O)c(C2(O)C(=O)c3ccccc3C2=O)c1 | 0 | -12% | 5% | -2% | -5% | -12% | x | x
O=C(O)COc1ccc2c(c1)O/C(=C\c1ccco1)C2=O | u | 5µM* | 11µM* | 32µM* | u | 79µM* | 27* | 30* | Pol kappa inh-2=6.7*
O=S(=O)(c1ccc(-c2cc(C(F)(F)F)on2)s1)N1CCN(c2ccc(F)cc2)CC1 | x | -11% | -7% | -8% | x | 9% | x | x
COc1ccc2c(C)nc(Nc3nc(C)c(C)c(=O)[nH]3)nc2c1 | x | u | 8% | 200% | 2%[57.1 µM] | 11% | 53* | 76*
CCCCCNC(=O)C1C(=O)Nc2ccccc2C(=O)N1c1c(C)cccc1C (stereo unspecified) | -3 | x | x | x | -1% | x | x | x
O=C(O)CSc1cc(C(=O)c2ccccc2O)cn2c(=O)c3c(-c4ccccc4)csc3nc12 | -53* | 14µM* | u | 45µM* | u | u | 21* | 27*
Cc1onc(-c2ccccc2)c1CNC(=O)Nc1ccccc1 | -6 | -6% | 56% | -28% | 9% | 5% | x | x
O=C(N/N=C/c1cc(Cl)c(O)c(Cl)c1)c1cc2c(ccc3ccccc32)o1 | -77* | 22µM* | u | 28µM* | u | u | u | 43* | Pol kappa inh-2=75*
COc1ccc(CNC(=O)C2CCCN2C(=O)NCc2ccccc2)cc1 (stereo unspecified) | 7 | -13% | 17% | 1% | 1% | 0% | x | x
Cc1ccc(NC(=O)C2CCN(S(=O)(=O)c3cc([N+](=O)[O-])ccc3Cl)CC2)nc1 | -23 | u | u | x | -5%[11.6 µM] | u | x | x
Cc1ccc(CCNC(=O)c2cc3c(s2)-c2ccccc2OC3)cc1 | x | u | 79µM* | 14µM* | x | u | 47* | u
Cc1ccccc1-c1nc2c3c(-c4ccccc4)c(-c4ccccc4)oc3ncn2n1 | x | -26% | -70% | -22% | x | -17% | x | x
SMILES | PI5P4Ka inh | Pol eta inh-1 | POLI inh | Pol beta inh | WRN helicase inh | Pol kappa inh-1 | POLI cherry-pick | Pol eta inh-2 | others
COc1cc(/C=C(\CCC(=O)O)c2nc3ccccc3s2)ccc1OCC(=O)Nc1c(Cl)cccc1Cl | -16 | u | 16% | x | u | -15% | 38* | 76* | PGK validate=10µM*
CN(C)c1ccc(NC(=O)CSc2nnc(-c3ccco3)c(-c3ccco3)n2)cc1 | -15 | -6% | 51% | 3% | -19% | -11% | x | x
COc1ccc(S(=O)(=O)N2CCN(C(=O)/C=C/c3ccco3)CC2)cc1 | u | 50µM* | 22µM* | x | -5%[11.6 µM] | u | 67* | 76* | Pol kappa inh-2=67*
CC(=O)N1CCN(C(=O)OC2CC3CC2[C@H]2CCCCN2C3=O)CC1 (stereo partly specified) | 0 | x | x | x | 4% | x | x | x
CCOc1cc(/C=C2\C(=N)N3N=C(S(C)(=O)=O)SC3=NC2=O)ccc1OCCOc1cccc(OC)c1 | -80* | 28µM* | u | u | 56µM* | -21% | u | 85* | Pol kappa inh-2=75*
CS(=O)(=O)N1CCN(/[N+]([O-])=N/Oc2ccc([N+](=O)[O-])cc2[N+](=O)[O-])CC1 | x | x | u | x | x | 11% | x | x
O=C(O)c1ccc(/C=C/c2ccc3cccc(O)c3n2)cc1 | -24 | 79µM* | u | u | -22% | -35% | 24* | u | Pol kappa inh-2=19*
COc1cc(NC(=O)C2(C)CCN2C(=O)C(C)C)cc(OC)c1OC (stereo unspecified) | 1 | x | x | x | 2% | x | x | x
CC(C)CC(NC(=O)c1ccccc1)C(=O)N/N=C/c1ccco1 (stereo unspecified) | -18 | 14µM* | u | 89µM* | -13% | u | x | u | PGK validate=u

Screening results deposited in PubChem by National Center for Advancing Translational Sciences (NCATS).
